PLK1 PBD inh: PLK1 (human) polo-box domain binding inhibition; hit rate 2.8% among 360,000; Potency, µM, without a hit: max response, negative = inhibition, most hits filed as inhibitors; Plk1 PBD binding of FITC phosphopeptide, fluorescence polarization; AID 720504; also: series mostly up to about 57 µM; % is scaled to controls: 0 for no effect and ±100 for the full control effect; nearly all actives have a fitted effect of over 65% in size
BAZ2B block: BAZ2B (human) inhibition; AID 504333; hit rate 4.4% among 360,000; AlphaScreen BAZ2B-H3K14Ac peptide displacement; Potency, µM (highest dose often 114 µM), for the others: top-dose activity change, negative = inhibition, most hits filed as inhibitors; Q9UIF8; also: % is scaled to controls: 0 for no effect and ±100 for the full control effect; nearly all actives have a fitted effect of over 60% in size
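AlphaScreen displacement of biotin-H3(5-23)K14Ac peptide (50 nM final) from BAZ2B (50 nM final) in PBS pH 7.4, 0.01% Tween-20; complex preformed 30 min RT, then compounds (top 110 uM) 30 min RT, beads 20 min dark.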
JMJD2A Tudor: blocks the human JMJD2A Tudor domain. O75164. AlphaScreen JMJD2A-Tudor / H3K4me3 peptide binding. Potency, µM (series often up to 114 µM), without a hit: at the highest dose activity change, negative = inhibition, most hits filed as inhibitors. hit rate 4.4% among 390,000. AID 504339; also: % is scaled to controls: 0 for no effect and ±100 for the full control effect; nearly all actives have a fitted effect of over 50% in size
HP1b binding inh: blocks HP1-beta chromodomain binding to methylated histone tails; P83916; AlphaScreen HP1-beta / biotin-H3K9me3 peptide binding; Potency, µM (titrated, usually from 114 µM), without a hit: at the top dose activity change, negative = inhibition, actives largely listed as inhibitors; hit rate 0.56% among 390,000; AID 540317; also: nearly all actives have a fitted effect of over 70% in size
Target sequence (P83916 whole entry, looked up): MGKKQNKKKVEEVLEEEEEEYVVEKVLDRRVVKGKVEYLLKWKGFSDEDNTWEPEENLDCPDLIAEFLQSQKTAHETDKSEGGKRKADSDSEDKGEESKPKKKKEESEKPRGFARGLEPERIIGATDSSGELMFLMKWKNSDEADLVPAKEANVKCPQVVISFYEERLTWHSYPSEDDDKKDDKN
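HP1-beta protein (50 nM final) preincubated 30 min at room temperature with biotinylated H3(1-18)K9me3 peptide (50 nM) in PBS pH 7.4, 0.01% Tween-20, then compound added for 30 min. AlphaScreen streptavidin donor/nickel chelate acceptor beads (10 ug/mL final), 30 min dark, luminescence read.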
G9a block: G9a (human) methyltransferase inhibition | G9a H3K9 monomethylation, AlphaScreen, 2 h | hit rate 8.8% among 350,000 | Potency, µM (titrated, usually from 102 µM), without a hit: at the highest dose activity, negative = inhibition, hits mostly inhibitors | AID 504332; also: % is scaled to controls: 0 for no effect and ±100 for the full control effect; nearly all actives have a fitted effect of over 75% in size
Target sequence (Q96KQ7 913-1193 limits assumed): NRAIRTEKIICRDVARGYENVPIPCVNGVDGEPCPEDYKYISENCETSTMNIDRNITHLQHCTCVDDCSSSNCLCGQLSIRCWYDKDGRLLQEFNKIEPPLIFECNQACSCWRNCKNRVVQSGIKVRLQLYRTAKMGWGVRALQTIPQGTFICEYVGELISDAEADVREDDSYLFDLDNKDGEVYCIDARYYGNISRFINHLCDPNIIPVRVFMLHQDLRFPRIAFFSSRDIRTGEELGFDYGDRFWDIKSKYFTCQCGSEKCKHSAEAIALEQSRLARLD
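Quantitative HTS format: methyltransferase activity on a biotin-tagged H3K9 peptide is measured by AlphaScreen, using a rabbit anti-monomethyl-H3K9 antibody with streptavidin donor and anti-IgG acceptor beads. Final levels are 20 nM enzyme, 500 nM peptide, 20 uM SAM; 2 h RT.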
Sfp inh: inhibitors of Bacillus subtilis Sfp phosphopantetheinyl transferase; AID 1490; hit rate 3.5% among 310,000; Biochemical Sfp PPTase activity, qHTS; Potency, µM, for inactives: largest response in the series, negative = inhibition, most hits filed as inhibitors;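 also: the enzyme is Sfp with the accession as filed and its product quenches rhodamine fluorescence; 0% = enzyme reaction without inhibitor and -100% = no enzyme wells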
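After 15 min at room temperature with compound, 15 nM Sfp received 5 uM rhodamine-CoA plus 12.5 uM BHQ-2-ybbR (50 mM Hepes pH 7.6, 10 mM MgCl2). Rate came from the fluorescence difference over 30 min, ex 525/em 598 nm.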
Active calls of the source: *; ? = inconclusive; / = not tested or not shown; [ ] = remark or other dose. An excerpt weighted towards active compounds, which were near 12% of everything screened. Calls follow the shape of the dose curve; as a rule, active = well fitted curve in the direction sought with a large enough effect; inconclusive = small, poorly fitted or top-dose-only effect, or another doubt; inactive = no such curve, though single readings can be large; an effect the other way counts as inactive or inconclusive. Potency is read from the fitted curve at half-maximal effect.

SMILES	PLK1 PBD inh	BAZ2B block	JMJD2A Tudor	HP1b binding inh	G9a block	Sfp inh
Cc1cc(C)cc(NC(=O)CCn2ccnc2)c1	-3%	-6%	-19%	-2%	8%	24%
CC[C@H](C)[C@H](NC(=O)[C@@H]1CCCN1C(=O)[C@H](Cc1cnc[nH]1)NC(=O)[C@@H](NC(=O)[C@H](Cc1ccc(O)cc1)NC(=O)[C@@H](NC(=O)[C@H](CCCN=C(N)N)NC(=O)CNC)C(C)C)[C@@H](C)CC)C(=O)O	/	/	/	/	/	24%
COc1cc(C2NC(=S)NC3=C2CCc2ccccc23)cc(OC)c1OC (centres undefined)	-29%	2%	-17%	-10%	10µM*	22%
O=c1c2cc(C(F)(F)F)ccc2sn1-c1ccccc1	2.7µM*	/	/	/	/	/
COc1ccccc1Nc1nc(NCC2CCCO2)c2ccccc2n1 (centres undefined)	?	-27%	50µM*	21%	47%	-2%
Cc1ccc(/C=N/N2CCN(Cc3ccccc3)CC2)s1	-2%	7.1µM*	50µM*	?	40%[0.501 µM]	-3%
COC(=O)[C@]1(Cc2ccccc2)N[C@H](CN(C)S(=O)(=O)c2ccc(-c3ccccc3)cc2)[C@@H]2C(=O)N(Cc3ccccc3)C(=O)[C@@H]21	-5%	/	-12%	90%	/	/
S=c1[nH]nc(-c2ccncc2)n1CC1CCCO1 (centres undefined)	-10%	-8%	45µM*	-10%	?	?
COc1ccc(N2CC(C(=O)Nc3c(C(N)=O)oc4ccccc34)CC2=O)cc1 (centres undefined)	-7%	8%	-6%	30%	-28%	/
COc1cccc(/C=N/n2c(-c3cc(C)[nH]n3)n[nH]c2=S)c1O	-19%	?	2.8µM*	10%	/	2.2µM*
CCOC(=O)c1c(C)n(C)c2ccc(O)c(CN3CCN(C)CC3)c12	-5%	/	-21%	-4%	?	13%
Cc1cc(OC(C)C(=O)NCCCn2ccnc2)c2c(C)c(C)c(=O)oc2c1 (centres undefined)	4%	?	-10%	35%	9%[0.0925 µM]	3%
CCOC(=O)c1cccc(NC(=O)CSc2ncc3c(n2)-c2ccccc2N(C)S3(=O)=O)c1	/	0%	4%	28%	1%[59 µM]	/
O=C1NC(=S)SC1=Cc1ccc(F)cc1	-12%	/	-31%	-3%	/	/
OCc1ccc(-c2ccc(-c3ccc(CO)s3)o2)s1	/	/	/	/	1.6µM*	-26%
COc1cc(NC(=S)Nc2ccc(OC(F)F)cc2)cc(OC)c1	-19%	-14%	-19%	14%	?	9%
COc1ccc(NC(=O)C2(C)CCN2CCc2ccccc2)cc1OC (centres undefined)	-1%	/	/	/	/	/
CN(CC(=O)N1CC=C(c2ccccc2)CC1)S(=O)(=O)c1ccc2c(c1)c(=O)n(C)c(=O)n2C	-23%	11%	-17%	43%	45µM*	-14%
N#CCSc1nnc(-c2sc3ccccc3c2Cl)o1	-4%	5%	-18%	22%	12%[59 µM]	0%
O=C(CSc1nc(-c2ccc(F)cc2)cc(C(F)(F)F)n1)NCc1ccco1	3µM*	0%	-34%[11.4 µM]	?	-3%[59 µM]	-5%
COc1ccc(N2CC(C(=O)Nc3ccc(S(=O)(=O)N4CCCCC4)cc3)CC2=O)cc1 (centres undefined)	-3%	-22%	-19%	15%	/	-9%
CCOc1cccc(NC(=O)Cc2cccs2)c1	-3%	10%	-5%	51%	-3%	15%
C[C@H]1C2=C3C(CC[C@H]4C(OCc5ccc(F)cc5C(F)(F)F)OC[C@](C)([C@@H]34)N(C(=O)OC(C)(C)C)C2)C2COC(=O)OCC21 (some centres undefined)	/	/	/	/	/	11%
c1ccc2c(c1)ccc1ncccc12	-16%	-15%	2%	20%	-1%	3%
NNC(=O)c1nc[nH]c1C(=O)Nc1ccccc1	1%	1.3µM*	?	49%	?	25%
CCOC(=O)C(NC(=O)N(C)C)(Nc1sc(C)c(CC)c1C#N)C(F)(F)F (centres undefined)	-28%	-3%	-28%	-9%	8.9µM*	45µM*
CCC1=NN(C(=O)c2ccccc2O)C(O)(c2ccccc2)C1 (centres undefined)	-14%	50µM*	7.1µM*	13%	3%	9%
COc1ccc(Cc2nc3ccc(C(=O)N4CCN(C)C(C)C4)cc3o2)cc1OC (centres undefined)	-9%	-6%	-16%	17%	-16%	13%
